# Test results published in PubChem BioAssay AID1014 (NMMLSC, 2008).
# The source made the active and inactive calls. No stated cut-off is given here; in the data, active means inhibition of mean fluorescence above about 33%; inactive means the rest.
# Assay: quorum sensing inhibitors in bacterial reporter, SAR follow-up, flow cytometry, SAR analogs (AID 1014);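 further: Staphylococcus aureus RN6390 with RNAIII-GFP reporter stimulated by AIP; bacteria incubated with compound for 3 hours at 37 °C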
# Conditions: at 20 µM, stronger effect = higher value; inhibition of percent positive cells: flow cytometry fluorescence, measured here: percent reporter-positive cells
Compound,inhibition of percent positive cells,inhibition of mean fluorescence
CCOC(=O)c1c(-c2cc(Cl)c(OC)c(Cl)c2)oc2ccc(O)cc12,-0.4%,-4.9% (inactive)
COc1cccc(C(=O)NCC(c2cccnc2)N2CCN(c3ccccc3OC)CC2)c1 (stereo not given),-0.3%,10.5% (inactive)
O=C(O)c1c(F)c(F)c(F)c(F)c1Nc1cccc(C(F)(F)F)c1,-0.1%,6% (inactive)
Cc1cc(C)cc(Nc2c(F)c(F)c(F)c(F)c2C(=O)O)c1,-0.2%,14% (inactive)
O=C(O)c1cc(Nc2ccccc2C(=O)O)nc(Nc2ccccc2C(=O)O)n1,-0.3%,2.4% (inactive)
COc1ccc(Nc2nc3c(S(=O)(=O)c4ccccc4)nnn3c3ccsc23)cc1,0.3%,-41.7% (inactive)
O=C(CSc1cn(CC(=O)N2CCCCC2)c2ccccc12)Nc1ccc2c(c1)OCO2,-0.1%,-6.3% (inactive)
Cc1ccc(Nc2nc3c(S(=O)(=O)c4ccc(C(C)(C)C)cc4)nnn3c3ccccc23)cc1,-1%,-38.2% (inactive)
COc1ccc(NC(=O)C(c2cc3c(cc2[N+](=O)[O-])OCO3)N2CC(C)CC(C)C2)cc1 (stereo not given),0.5%,49.3% (active)
Cc1nnc(N2CCC(C(=O)Nc3ccc4c(c3)OCCO4)CC2)c2nn(-c3ccccc3)c(C)c12,0%,-7.3% (inactive)
CCc1ccc(S(=O)(=O)c2n[nH]n3c2nc(=O)c2ccccc23)cc1,53.5%,87.7% (active)
O=C(CCN1CCN(c2ccccc2)CC1)Nc1ccc2c(c1)OCO2,1.3%,5.8% (inactive)
COc1ccc(Nc2ccccc2C(=O)O)cc1,-2.8%,0.6% (inactive)
CN1CCN(C(=O)C(=O)Nc2ccc3c(c2)OCO3)CC1,0.1%,-2.5% (inactive)
CC(=O)c1c(C)oc2ccc(O)cc12,-1.1%,-5.9% (inactive)
CCOC(=O)c1cnc2ccc(OC(F)(F)F)cc2c1Nc1ccccc1C(=O)O,0.6%,22.4% (inactive)
O=C(NCC(c1cccnc1)N1CCN(c2ccccc2F)CC1)c1ccco1 (stereo not given),-1.9%,-27.7% (inactive)
Cc1ccc(Nc2c(F)c(F)c(F)c(F)c2C(=O)O)c(C)c1,-2.3%,4.2% (inactive)
Cc1cc(Nc2ccccc2C(=O)O)n2ncnc2n1,-0.3%,-29.1% (inactive)
O=C(NC1CCCC1)C(c1cc2c(cc1[N+](=O)[O-])OCO2)N1CCN(c2ccccc2)CC1 (stereo not given),-1.6%,-13.2% (inactive)

Compound,inhibition of percent positive cells,inhibition of mean fluorescence
CC(C)c1ccc(NC(=O)C(c2ccc3c(c2)OCO3)N2CCN(C(=O)c3ccco3)CC2)cc1 (stereo not given),-1.4%,-33.9% (inactive)
COc1cccc(C(=O)NCC(c2cccnc2)N2CCN(c3ccccc3F)CC2)c1 (stereo not given),-1.4%,7% (inactive)
O=C(Nc1ccc2c(c1)OCO2)C(c1ccccc1)N1CCN(C(=O)c2ccco2)CC1 (stereo not given),1%,-23.7% (inactive)
Cc1ccc(S(=O)(=O)c2nnn3c2nc(Nc2ccc(Oc4ccccc4)cc2)c2cc(Cl)ccc23)cc1,-0.5%,-19.1% (inactive)
O=C(Nc1ccc2c(c1)OCCO2)N1CCCC(CN2CCc3ccccc3C2)C1 (stereo not given),0.1%,-1.4% (inactive)
Cc1cc(C)nc(Nc2ccccc2C(=O)O)n1,-0.8%,22.7% (inactive)
O=C(NCCN1CCN(c2ccccc2)CC1)c1ccccc1F,-1.5%,-12.3% (inactive)
O=C(NCC(c1cccnc1)N1CCN(c2ccccc2F)CC1)C1CC1 (stereo not given),-0.7%,-8.8% (inactive)
COc1ccc(S(=O)(=O)c2n[nH]n3c2nc(=O)c2ccccc23)cc1,-1.8%,34.1% (active)
O=C(NCC(c1cccnc1)N1CCN(c2ccccc2)CC1)c1ccc(F)cc1 (stereo not given),-0.8%,-24.9% (inactive)
O=C(NCCN1CCN(c2ccccc2F)CC1)c1ccc2c(Cl)c3c(nc2c1)CCCC3,-0.2%,4.8% (inactive)
Cc1ccc(C)c(S(=O)(=O)c2n[nH]n3c2nc(=O)c2sccc23)c1,0%,35.2% (active)
O=C(O)c1cccnc1Nc1cccc(SC(F)(F)F)c1,8.8%,64.5% (active)
O=C(NCC(c1cccnc1)N1CCc2ccccc2C1)c1ccc(F)c(F)c1 (stereo not given),-0.1%,-6.4% (inactive)
CCCCc1oc2ccccc2c1C(=O)c1ccc(O)cc1,43.2%,84.9% (active)
COc1c(F)c(F)c(C(=O)O)c(Nc2ccccc2C)c1F,-0.2%,9.6% (inactive)
COc1cccc(C(=O)NCC(c2cccnc2)N2CCN(c3ccc(F)cc3)CC2)c1 (stereo not given),0%,8.6% (inactive)
CC(C)c1ccc(NC(=O)C(c2cc3c(cc2[N+](=O)[O-])OCO3)N2CCC(Cc3ccccc3)CC2)cc1 (stereo not given),-0.4%,-12% (inactive)
CC(C)c1ccc(NC(=O)C(c2ccc3c(c2)OCO3)N2CCc3ccccc32)cc1 (stereo not given),-1.6%,26.3% (inactive)
COc1ccc(Nc2nc3c(S(=O)(=O)c4ccc(Br)cc4)nnn3c3ccccc23)cc1,-0.8%,2.8% (inactive)
